Measured values published in PubChem BioAssay (NCI).
The panel holds about 83,000 compounds, 20% with a hit somewhere; the sample as a whole holds those more often.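 How to read the values: 0–100, growth inhibition (40 = 60% inhibited); 0, no net growth; -100 to 0, cell death (-40 = 40% of starting cells died; -100 = all dead).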 Values without a mark were called inactive. The source made the active and inactive calls. How the source made its calls: active means growth percent below 10; inactive means the rest.

Tested on: RXF 393 renal
Test: NCI-60 one-dose screen, 48 h (100 = growth as untreated, 0 = no growth, -100 = all killed)
Conditions: 10 µM unless noted

SMILES	growth
O=C1Nc2cc(-c3cccc(O)c3)ccc2/C1=C/c1ccc[nH]1	-39.8% (active)
COc1ccc(/C=C/c2nc(Nc3ccc(S(=O)(=O)NC(C)=O)cc3)c3ccccc3n2)cc1	103%
CCNC(=O)Oc1ccc(/C(=C(\C)c2ccccc2)c2ccc(OCCN3CCCCC3)cc2)cc1	59.3%

Tested on: SF-268 CNS
Test: as above
Conditions: 10 µM unless noted

SMILES	growth
Cc1nn(-c2ccccc2)c(Cl)c1/C=C/C(=O)c1ccc(F)cc1	96.8%
COc1cc2oc(-c3cccc(C(=O)Nc4ccc(Br)cc4)c3)cc(=O)c2c(OC)c1OC	61.8%
CC1=C(C(=O)/C=C/c2c[nH]c3ccccc23)C(c2ccccc2)NC(=S)N1 (stereo unspecified)	92.7%
CCCCCN1C=C/C(=C\C(=O)N(C)c2ccc(Oc3ccccc3)cc2)c2ccccc21	87.8%
Cn1cc(-c2nc(-c3c[nH]c4c(Cl)nccc34)cs2)c2cc(Br)ccc21	105%
COc1ccc(/C=C2\Oc3cc(OCCCN4CCCCC4)ccc3C2=O)cc1OC	86.5%
Cc1cc2nc3c4cc(C=O)ccc4n(CCN(C)C)c3nc2cc1C	37.3%
S=c1cc(S)c2cc(Br)ccc2[nH]1	99%
O=C(/C(=C\c1ccc([N+](=O)[O-])cc1)S(=O)Cc1ccc(Cl)cc1)c1ccc(Cl)cc1 (stereo unspecified)	64%
COc1cc(CC(=O)c2ccc(O)c(OC)c2)ccc1O	102%
O=C(NCCc1ccccc1)Nc1ccc2cc3ccc(NC(=O)NCCc4ccccc4)cc3nc2c1	-54.2% (active)
C=C(C)[C@@H]1CC[C@]2(C(=O)N3CCN(C)CC3)CC[C@]3(C)[C@H](CC[C@@H]4[C@@]5(C)C/C(=C/c6cccnc6)C(=O)C(C)(C)[C@@H]5CC[C@]43C)[C@@H]12	72.7%
COc1cc2nc(-c3ccc(Cl)cc3)cc(OCCCN3CCC(O)CC3)c2cc1OC	54.8%
O=S(=O)(NCCNc1nccc(-c2c(-c3cccc(O)c3)nc3occn23)n1)c1ccccc1	85.3%
NC(=NCCCOc1ccc(F)cc1)Nc1ccc(Cl)cc1	49.9%
C#Cc1cccc(NC(=O)c2cccc(NC(=O)CCl)c2)c1	8.4% [8.25 µM] (active)
CCN1Cc2nc3sc(C)c(C)c3c(=O)n2C=C1C	101%
O=C1Nc2cc(-c3cccc([N+](=O)[O-])c3)ccc2/C1=C/c1ccc[nH]1	97.1%
C[C@H]1[C@H](C)CC[C@]2(C(=O)NCC#CCN3CCN(C)CC3)CC[C@]3(C)C(=CC[C@@H]4[C@@]5(C)Cc6c([nH]c7ccccc67)C(C)(C)[C@@H]5CC[C@]43C)[C@H]12	82.5%

SMILES	growth
COc1cc(/C=C/c2cc(O)c(C(C)=O)c(O)c2)cc2c1O[C@]1(C)CC[C@@H](O)C(C)(C)[C@H]1C2	55.8%
N#CC1=C(N)Oc2c(cnn2-c2ccc([N+](=O)[O-])cc2[N+](=O)[O-])C1c1ccccc1 (stereo unspecified)	102%
COc1ccc(C(=O)c2cc(C)c(OC)c(C)c2)c(OC)c1N(C(=O)CCl)C(=O)CCl	24.6%
CCC(=O)Oc1ccc(/C(=C(\C)c2ccccc2)c2ccc(OCCN3CCCCC3)cc2)cc1	80.3%
Cc1ccc(NC(=O)c2cc(-c3nc4ccccc4s3)c(=O)n(NS(=O)(=O)c3ccc(Cl)cc3)c2N)cc1	94.2%
O=C1Nc2ccc(F)cc2/C1=C\c1c(-c2ccccc2)nc2ccccn12	79.5%
O=C(NO)c1ccc(-n2nc(-c3ccccc3)c3ccccc32)cc1	54.7%
O=C1Nc2ccccc2/C1=C\c1c(-c2ccc(F)cc2)nc2ccccn12	77.7%
Oc1cccc(CCc2ccc(Oc3cc(CCc4cccc(O)c4)cc(O)c3O)cc2)c1	51.7%
CCCCCCCC(=O)OCC/C=C/C1OC1C1OC(=O)/C=C\C=C\C(=O)N(C(C)=O)C(=O)/C=C(/C)CCC2OC2C1OC(=O)NC(C)=O (stereo unspecified)	93.4%
Cc1ccc(NS(=O)(=O)c2ccc(-c3cnc(C4CC4)o3)cc2)cc1C(F)(F)F	77.5%
CNC(=O)c1cncc(Cn2nc(C)c(NC(=O)c3ccc(COc4ccc(C(F)(F)F)cc4C)cc3)c2C)c1	70.8%
Cc1cc(C)c(S(=O)(=O)Oc2ccccc2[N+](=O)[O-])c(C)c1	37.2%
C=C1C(=O)O[C@H]2[C@H]1CC/C(CNC(=O)C(C)c1ccc(CC(C)C)cc1)=C\CC[C@@]1(C)O[C@@H]21 (stereo partly specified)	43.9%
NC(=S)N1N=C(c2ccccc2)CC1c1cn(-c2ccccc2)nc1-c1ccc(OCc2ccccc2)cc1 (stereo unspecified)	101%
CN1CCN(C(=O)[C@]23CCC(C)(C)C[C@H]2C2=CC[C@@H]4[C@@]5(C)C/C(=C/c6cccnc6)C(=O)C(C)(C)[C@@H]5CC[C@@]4(C)[C@]2(C)CC3)CC1	68.3%
O=C1Nc2cc(-c3cccc(O)c3)ccc2/C1=C/c1ccc[nH]1	15.4%
COc1ccc(/C=C/c2nc(Nc3ccc(S(=O)(=O)NC(C)=O)cc3)c3ccccc3n2)cc1	85.3%
CCNC(=O)Oc1ccc(/C(=C(\C)c2ccccc2)c2ccc(OCCN3CCCCC3)cc2)cc1	68.1%
